The results in this text go back to PubChem BioAssay AID720504 (National Center for Advancing Translational Sciences (NCATS), 2013).

The structures appear in SMILES notation. Out of some 360,000 compounds screened, about 10,000 (2.8%) were called active. Roughly 4% stayed inconclusive and do not appear here. The sample holds actives, similar compounds and a random draw of the others, so the mix is not that of the screen. Calls follow the shape of the dose curve; as a rule, active = well fitted inhibition curve with a large enough effect; inconclusive = small, poorly fitted or top-dose-only effect; inactive = flat fitted curve, though single readings scatter.
% is scaled to controls: 0 for no effect and ±100 for the full control effect; potency is read from the fitted curve at half-maximal effect.

The target in the test is Serine/threonine-protein kinase PLK1 (Homo sapiens) (UniProt P53350). The test can be described thus: qHTS for Inhibitors of PLK1-PDB (polo-like kinase 1 - polo-box domain): Primary Screen. Also: nearly all actives have a fitted effect of over 65% in size. As to max response, negative = inhibition: series mostly up to about 57 µM. The settings on record: Plk1 PBD binding of FITC phosphopeptide, fluorescence polarization.
Chain of Serine/threonine-protein kinase PLK1 (Homo sapiens) (P53350 whole entry, looked up, the tested form may be a part): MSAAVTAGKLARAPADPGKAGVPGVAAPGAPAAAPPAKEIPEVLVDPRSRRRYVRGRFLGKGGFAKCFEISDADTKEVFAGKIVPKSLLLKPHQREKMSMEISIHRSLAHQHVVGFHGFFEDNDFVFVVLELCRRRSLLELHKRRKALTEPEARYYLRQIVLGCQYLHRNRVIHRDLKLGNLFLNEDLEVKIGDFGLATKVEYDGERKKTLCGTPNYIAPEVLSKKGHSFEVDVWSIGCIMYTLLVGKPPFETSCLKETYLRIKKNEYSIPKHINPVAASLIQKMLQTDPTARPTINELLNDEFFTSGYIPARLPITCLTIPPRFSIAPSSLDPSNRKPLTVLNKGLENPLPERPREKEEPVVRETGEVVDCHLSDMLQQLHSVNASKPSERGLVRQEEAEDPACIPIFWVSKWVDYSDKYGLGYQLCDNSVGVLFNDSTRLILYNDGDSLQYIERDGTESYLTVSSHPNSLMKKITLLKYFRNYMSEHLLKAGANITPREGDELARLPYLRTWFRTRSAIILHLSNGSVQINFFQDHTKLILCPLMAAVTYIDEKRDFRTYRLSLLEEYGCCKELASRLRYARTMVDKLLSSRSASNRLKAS
Consider `COCc1[nH]nc2c1C(C1C=CCCC1)C(C#N)=C(N)O2` (stereo unspecified), for which the max response, negative = inhibition was -8.66% (inactive).

Regarding `COc1ccc(CNC(=O)/C(C#N)=C/c2cccc(OC)c2OC)cc1`, the max response, negative = inhibition was -17% (inactive).

Consider `COc1ccccc1N1CC(C(=O)Nc2nnc(SCC(=O)NC(C)C)s2)CC1=O` (stereo unspecified), for which the max response, negative = inhibition is -26.4% (inactive).

Consider `Cc1cc(C)nc(SCc2nnc(SCC(=O)Nc3ncc(C)s3)n2Cc2ccco2)n1`, for which the max response, negative = inhibition is -1.22% (inactive).

As to `CC(C)Oc1cc(F)ccc1-c1cc(C(=O)Nc2cccc(Cl)c2)[nH]n1`, the max response, negative = inhibition is -2.39% (inactive).

On to `CC1CCN(C(=S)c2cccc(O)c2)CC1`, for which the Potency was 18.9 µM (active).

On to `C#CCOc1ccccc1/C=C1/C(=O)ON=C1C`, for which the Potency is 2.38 µM (active).

Consider `O=C(c1cccs1)N1CCN(Cc2ccc3c(c2)OCO3)CC1`, for which the max response, negative = inhibition was -0.579% (inactive).

Turning to `C=CCOc1ccc(/C=N/NC(=O)C(C)Sc2ccccn2)cc1OCC` (stereo unspecified), the max response, negative = inhibition was -12.5% (inactive).

Consider `Cc1cccc(CN2CCN(C3CN(Cc4cn(Cc5ccccc5F)nn4)S(=O)(=O)C3)CC2)c1` (stereo unspecified), for which the max response, negative = inhibition was 3.36% (inactive).

Regarding `CC(C)c1cccc(C(C)C)c1Nc1cn[nH]c1`, the max response, negative = inhibition was 3.35% (inactive).

Regarding `Cc1ccc(C(=O)c2c(NC(=O)c3ccccc3)sc(C)c2C)cc1`, the Potency was 11.9 µM (active).

With `CC(=O)NC(c1cccc(F)c1)c1nc(-c2cccc(F)c2)cs1` (stereo unspecified), the max response, negative = inhibition was -0.575% (inactive).

Take `COc1ccc(-c2cc(NC=O)c3ncc(-c4cccc(C(=O)N(C)C)c4)n3c2)c(OC)c1`: the max response, negative = inhibition is -16.4% (inactive).

As for `O=C(Cn1nc(CNc2ccc(Cl)cc2)[n+]2c1CCCCC2)c1ccc(Cl)cc1`, the Potency is 21.2 µM (active).

In the case of `Cn1c(=O)c(C(=O)Nc2ncccn2)c(O)c2ccccc21`, the Potency was 8.44 µM (active).

For the compound `COC(=O)[C@]12CCCCC=C1N(Cc1ccco1)C(=O)[C@H](CC(=O)NCC1CCCCC1)C2`, the max response, negative = inhibition was -3.48% (inactive).

Take `Cc1ccc(CNC(=O)Nc2nnc([C@H]3C[C@H](O)[C@@H](CO)O3)s2)cc1`: the max response, negative = inhibition was 6.99% (inactive).

Take `CC(C)NC(=O)C1(C)CCCCN1Cc1cccc(C(F)(F)F)c1` (stereo unspecified): the max response, negative = inhibition is -6.04% (inactive).

As to `O=C(NCCc1cccc(F)c1)C1CC(O)CN1C(=O)Nc1ccccc1` (stereo unspecified), the max response, negative = inhibition is -1.53% (inactive).

Regarding `CC(=O)c1cccc(-c2cnc3c(NC=O)cc(-c4ccc(N5CCN(C)CC5)cc4)cn23)c1`, the max response, negative = inhibition was 2.15% (inactive).

Regarding `CCn1c(CC(=O)Nc2ccc(C)cc2)nnc1SCC(=O)Nc1nc(C)cs1`, the Potency is 26.7 µM (active).

As to `CC(=O)Nc1ccc(CNc2nc(NCCN(C)C)nc3cc(-c4ccccc4)sc23)cc1`, the max response, negative = inhibition is 0.652% (inactive).

Turning to `CC1(C(=O)Nc2cccc3c2CCCC3)CCN1C(=O)CCc1ccc(Cl)cc1Cl` (stereo unspecified), the max response, negative = inhibition was 0.165% (inactive).

As for `COc1ccccc1NC(=O)[C@H](COCc1ccccc1)NC(=O)OC(C)(C)C`, the max response, negative = inhibition was -12.1% (inactive).

With `CC1(Oc2cccc(F)c2)CCN(Cc2ccccc2OC(F)F)C1` (stereo unspecified), the max response, negative = inhibition is -10.6% (inactive).

In the case of `O=C(Cn1c[n+](CC(=O)c2ccc([N+](=O)[O-])cc2)cn1)c1ccc([N+](=O)[O-])cc1`, the max response, negative = inhibition is -8% (inactive).

In the case of `COc1ccc(CC(N)c2csc(NC(=O)Nc3ccc(C(C)C)cc3)n2)cc1` (stereo unspecified), the max response, negative = inhibition was -5.6% (inactive).

As for `CCCCC[C@H](C)N1C[C@@H](COCc2ccccc2)Oc2cc(N3CC[C@@H](N(C)C)C3)ccc2S1(=O)=O`, the max response, negative = inhibition is 4.46% (inactive).

As to `Cc1sc2nc(-c3ccccc3F)oc(=O)c2c1C`, the max response, negative = inhibition is -3.03% (inactive).

For the compound `O=C(C(=O)N1CCC(c2ccccc2)CC1)c1ccccc1`, the max response, negative = inhibition is 3.91% (inactive).

Regarding `CCc1nc2c(OCC(N)=O)cccn2c1N(C)C(=O)c1ccc(OC)cc1`, the max response, negative = inhibition was -13.5% (inactive).

Turning to `CCOc1ccc(NS(=O)(=O)c2ccc(C(=O)NCC3CCCO3)cc2)cc1` (stereo unspecified), the max response, negative = inhibition is 1.53% (inactive).

As for `COCCCNC(=O)c1ccc(-c2c(C)noc2C)c2ccoc12`, the max response, negative = inhibition is -2.73% (inactive).

On to `CCCC(=O)N1CCC1(C)C(=O)Nc1ccc(-n2cncn2)cc1` (stereo unspecified), for which the max response, negative = inhibition is -11.3% (inactive).

`CCOC(=O)N1CCN(S(=O)(=O)c2ccc(-n3cnnn3)cc2)CC1`: the max response, negative = inhibition is -22.3% (inactive).

Take `CC1(C(=O)NS(=O)(=O)c2cccc(F)c2)CCN1C(=O)Cc1ccc(Cl)cc1Cl` (stereo unspecified): the max response, negative = inhibition was 1.99% (inactive).

Consider `O=C(Nc1nsc(-c2ccccc2)n1)c1ccncc1`, for which the max response, negative = inhibition is 0.306% (inactive).

Take `CC(=O)Nc1ccc(NC(=O)CSc2nnc(C3CC3)n2-c2ccccc2)cc1`: the max response, negative = inhibition was 7.6% (inactive).

As to `Cc1[nH]c2ccccc2c1C(=O)C(=O)NCc1nnnn1-c1cccc(F)c1`, the max response, negative = inhibition was -8.15% (inactive).

Consider `O=C(CSCc1ccc([N+](=O)[O-])cc1)NCCSCc1ccccc1`, for which the max response, negative = inhibition was -1.81% (inactive).

Regarding `N#CC1=C(N)Oc2[nH]c(=S)[nH]c(=O)c2C12C(=O)Nc1ccccc12` (stereo unspecified), the Potency was 2.67 µM (active).

As to `CCOC(=O)C1=CCC(c2ccc(F)cc2)N(S(=O)(=O)c2ccc(C)cc2)C1` (stereo unspecified), the max response, negative = inhibition was -10.4% (inactive).

As for `Cc1ccc(Cc2c(-c3ccco3)nc3ccc(Cl)cn23)cc1`, the Potency is 21.2 µM (active).

Consider `CCCNC(=O)C1(C)CCN(Cc2ccc(Cl)c(Cl)c2)C1` (stereo unspecified), for which the max response, negative = inhibition is -1.65% (inactive).

On to `Cc1ccc(S(=O)(=O)N2CC[C@H]3[C@@H](C2)C(=O)C[C@@H](c2ccccc2)N3S(=O)(=O)c2ccc(C)cc2)cc1`, for which the max response, negative = inhibition is -5.58% (inactive).

With `CC1(C(=O)Nc2cccnc2)Cc2c(-c3ccccc3)ccnc2O1` (stereo unspecified), the max response, negative = inhibition was -6.2% (inactive).

For the compound `CC1CCN(c2ccc3c(c2)S(=O)(=O)c2cc(C(=O)O)ccc2C3=O)CC1`, the max response, negative = inhibition is 2.83% (inactive).

As for `CC(=O)Nc1ccc(-c2ccnc3c2CC(C(=O)NC(C)C)O3)cc1` (stereo unspecified), the max response, negative = inhibition is -3.44% (inactive).

Regarding `O=C(OCc1ccccc1)N1CCC2CC1c1ccc(-c3ccc4c(c3)OCO4)cc12` (stereo unspecified), the max response, negative = inhibition was 2.15% (inactive).

`COC(=O)c1ccccc1N=NNc1ccc([N+](=O)[O-])cc1`: the max response, negative = inhibition was 0.193% (inactive).

With `CC(C)c1cccc(-c2csc(C(O)c3ccccc3)n2)c1` (stereo unspecified), the max response, negative = inhibition was -9.83% (inactive).

Regarding `Cc1ccc(-n2c(C)cc(C(=O)CSc3nnc4ccccn34)c2C)cc1`, the max response, negative = inhibition is -3.52% (inactive).

Take `COc1cc(/C=C2/C(=O)ON=C2C)ccc1OCc1cccc(F)c1`: the Potency is 1.06 µM (active).

On to `O=C(NCc1ccc2c(c1)OCO2)c1cc(F)c(F)cc1Cl`, for which the max response, negative = inhibition is -7.37% (inactive).

Turning to `Clc1ccccc1Nc1nc(NCc2cccs2)nc2ccsc12`, the max response, negative = inhibition was 0.746% (inactive).

As for `COc1ccc(C(=O)N2CCCCC2c2cc(C(=O)Nc3ccccc3)no2)cc1` (stereo unspecified), the max response, negative = inhibition was -2.81% (inactive).

`O=C1NC[C@@H](CCCCN2CCN(CCc3ccc(O)cc3)C(=O)C2=O)N(CC2CCCCC2)C1=O`: the max response, negative = inhibition was -8.33% (inactive).

For the compound `CCC(=O)N1CCCC1(C)C(=O)Nc1ccc2c(c1)CCN2C(C)=O` (stereo unspecified), the max response, negative = inhibition was -12.6% (inactive).

In the case of `NC(=O)CSc1nnc(-c2cccc(S(=O)(=O)N3CCOCC3)c2)o1`, the max response, negative = inhibition is -12.4% (inactive).

With `CCCc1[nH]nc2c1C(c1ccc(Br)s1)C(C#N)=C(N)O2` (stereo unspecified), the Potency is 23.8 µM (active).

As to `Cc1nc(-c2ccccc2)sc1C(=O)/C=C/N(C)C`, the Potency was 29.9 µM (active).

Turning to `Cc1ccc([C@H]2C[C@H](O)[C@@H](n3cc(COC(=O)c4ccccc4)nn3)CN2CC2CCCCC2)cc1`, the max response, negative = inhibition was 7.82% (inactive).

With `COCc1c(N)c(C)nc(Cl)c1C#N`, the Potency is 18.9 µM (active).

As to `Cc1ccc(S(=O)(=O)N2CCC(=O)N([C@H](COCc3ccccc3)C(C)C)CC2)cc1`, the max response, negative = inhibition is -7.98% (inactive).

As to `CC12CN(Cc3ccccc3)CC(C)(CN(Cc3ccccc3)C1)C2=NO`, the Potency was 5.32 µM (active).

With `COc1ccc(OC)c(C(=O)NC2CCCc3c2cnn3-c2cc(C)cc(C)c2)c1` (stereo unspecified), the max response, negative = inhibition was -4.63% (inactive).

Regarding `O=C(O)c1cccc(S(=O)(=O)Nc2ccc(O)cc2Sc2nc3ccccc3s2)c1`, the Potency was 13.4 µM (active).

As for `COC(=O)Cc1c(-c2[nH]c3ccccc3c2CC(=O)OC)[nH]c2ccccc12`, the max response, negative = inhibition was 0.279% (inactive).

With `N#CC1=C(N)N(c2ccccc2)C2=C(C(=O)CCC2)C1c1ccccc1` (stereo unspecified), the max response, negative = inhibition was -0.426% (inactive).

Regarding `COc1ccccc1-c1cc(NC(C)=O)c2ncc(-c3ccc(F)cc3)n2c1`, the max response, negative = inhibition is -2.69% (inactive).

Regarding `CCC(c1nnnn1-c1ccc2c(c1)OCCO2)N1CCN(c2ccc(C(F)(F)F)cn2)CC1` (stereo unspecified), the max response, negative = inhibition is 3.69% (inactive).

As for `CCOC(=O)C1=CC[C@@H](c2ccncc2)N(S(=O)(=O)c2ccc(C)cc2)C1`, the max response, negative = inhibition was -3.59% (inactive).

Take `O=C(Nc1ccc(N2CCOCC2)cc1)c1ccc(-c2ccccc2[N+](=O)[O-])o1`: the max response, negative = inhibition was -4.38% (inactive).

With `CCn1c(=S)sc2c(=O)n(CC(=O)Nc3ccc(OC)cc3)c(C)nc21`, the Potency is 33.6 µM (active).

As to `CCc1c(C)sc(NC(=O)c2ccc(Br)o2)c1C(=O)OC`, the max response, negative = inhibition was -7.98% (inactive).

Turning to `CC(Sc1nnc(COc2ccccc2)n1-c1ccccc1)C(=O)O` (stereo unspecified), the max response, negative = inhibition was -5.44% (inactive).

For the compound `CCc1ccc(N(C(=O)c2csnn2)C(C(=O)NC2CCCCC2)c2ccncc2)cc1` (stereo unspecified), the max response, negative = inhibition was -3.61% (inactive).

As to `CS(=O)(=O)c1ccc(Cl)c(NC(=O)Nc2ccccc2)c1`, the Potency is 23.8 µM (active).

`COc1ccccc1CNC(=O)c1cc(-c2cc(F)ccc2OC)n[nH]1`: the max response, negative = inhibition is -1.03% (inactive).

In the case of `CCCCC[C@@H]1C=C(C(=O)O)[C@H](c2ccc(C#N)cc2)N1S(=O)(=O)c1ccc(C)cc1`, the max response, negative = inhibition was -5.69% (inactive).

In the case of `CCCNC(=O)C1(C)CCCN(C(=O)c2oc3ccccc3c2C)C1` (stereo unspecified), the max response, negative = inhibition is -5.78% (inactive).

Regarding `CCOC(=O)c1sc(=NC(=O)/C=C/c2cccs2)n(C)c1C`, the Potency was 26.7 µM (active).

Take `CN(C)C(CNC(=O)c1cc(Br)c(Br)s1)c1ccco1` (stereo unspecified): the max response, negative = inhibition is -5.95% (inactive).

As for `COc1ccc(/C=N/NC(=O)C(C)N(c2ccc(OC)cc2)S(C)(=O)=O)cc1` (stereo unspecified), the Potency is 26.7 µM (active).

With `COc1ccc([C@H]2N[C@]3(CCCN(Cc4ccco4)C3=O)[C@H]3C(=O)N(C)C(=O)[C@@H]23)cc1`, the max response, negative = inhibition was -10.5% (inactive).

Turning to `C/C(=N/Nc1nc(-c2ccccc2)c(CC(=O)O)s1)c1ccccc1`, the Potency is 13.4 µM (active).

As for `Cc1ccccc1NC(=O)CCOc1ccccc1`, the max response, negative = inhibition was -11.8% (inactive).

Turning to `COc1ccc(CC(N)c2csc(NC(=O)Cc3ccccc3)n2)cc1` (stereo unspecified), the max response, negative = inhibition is -4.52% (inactive).

Regarding `CCN(CC(=O)NC1CCS(=O)(=O)C1)c1nc(-c2cccnc2)nc2ccccc12` (stereo unspecified), the max response, negative = inhibition is -6.17% (inactive).

On to `CCCNC(=O)C1(C)CCN(C(=O)c2ccccc2OC(F)(F)F)C1` (stereo unspecified), for which the max response, negative = inhibition was 1.6% (inactive).
